Laboratory results reported in PubChem BioAssay (Tox21).
Inconclusive results are not listed. Activity calls are given as the source filed them. Calls follow the shape of the dose curve; as a rule, active = well fitted cell-killing curve with a large enough effect in the repeat runs; inconclusive = weak or mixed curves; inactive = flat fitted curve, though single readings scatter.

Assay: qHTS assay to identify small molecule antagonists of the TGF-beta/Smad signaling pathway - cell viability counter screen (AID 1346824); also: nearly all actives have a fitted effect of over 50% in size
Conditions: SBE-bla HEK293T viability, CellTiter-Glo luminescence; series mostly up to 76.8 µM; viability change, negative = cytotoxic: at the top concentration
Source text: U.S. Tox21 Program National Center for Advancing Translational Sciences [NCATS] NIH Chemical Genomics Center [NCGC] U.S. Environmental Protection Agency [EPA] National Institutes of Environmental Health Sciences [NIEHS] National Toxicology Program [NTP] U.S. Food and Drug Administration [FDA] Tox21 Assay Overview: Transforming growth factor beta (TGF-beta) superfamily consists of a large number of structurally related dimeric proteins that act as hormones or local mediators in regulating a wide range of biological functions. This superfamily includes TGF-betas themselves, the bone morphogenetic proteins (BMPs) and the activins. These ligands induce oligomerization of serine/threonine receptor kinases and phosphorylate the cytoplasmic signaling molecules of Smad protein family. CellSensor SBE-bla HEK 293T cell line (Life Technologies, Carlsbad, CA), responsive to TGF-beta was used to screen Tox21 10K compound library for identification of agonists/antagonists of the Smad signaling pathway. This cell line contains a beta-lactamase reporter gene under control of the Smad binding element (SBE) stably integrated into HEK 293T cells. Also cytotoxicity of the compounds was tested in parallel by measuring the cell viability using CellTiter-Glo assay system in the same wells.
Tox21 Assay Protocol Summary: SBE-bla HEK 293T cells were dispensed at 4,000/well in 5 uL of assay medium into black wall/clear-bottom 1536-well plates using a Multidrop Combi (ThermoFisher Scientific, Waltham, MA) dispenser. After the assay plates were incubated at 37 C and 5% CO2 for an overnight, 23 nL of compounds dissolved in DMSO, positive controls or DMSO only was transferred to the assay plate by a Pintool station (Kalypsys, San Diego, CA). Compound transfer was followed by the addition of 1 uL of 0.25 ng/mL TGF-beta1 or assay buffer using two separate tips of Flying Reagent Dispenser (FRD, Aurora Discovery, San Diego, CA). The assay plates were incubated at 37 C and 5% CO2 for 5 hr. One uL of LiveBLAzer B/G FRET substrate (Life Technologies) was added using a Flying Reagent Dispenser (FRD, Aurora Discovery, San Diego, CA) and the plates were incubated at room temperature for 2 hr. Fluorescence intensity (405 nm excitation, 460 nm and 530 nm emissions) was measured using an Envision plate reader (PerkinElmer, Shelton, CT). For cytotoxicity read, 4 uL of CellTiter-Glo reagent (Promega Corporation, Madison, WI) was added to each well of the assay plates using FRD. After 30 min incubation at room temperature, the luminescence intensity was measured using ViewLux plate reader (PerkinElmer).
% is scaled to controls: 0 for no effect and ±100 for the full control effect.

| Compound | viability change, negative = cytotoxic |
| --- | --- |
| Cn1ccc2cc3c(cc21)CCN3C(=O)Nc1cccnc1 | 10.7% [at 15.8 µM] (inactive) |
| N[C@@H](CS)C(=O)O | -14.2% (inactive) |
| Nc1cc(N)cc(C(=O)O)c1 | 2.92% (inactive) |
| Nc1nc(F)nc2c1ncn2[C@@H]1O[C@H](CO)[C@@H](O)[C@@H]1O | 3.62% [at 35.3 µM] (inactive) |
| C#CC(C)(O)CC(C)C (stereo not given) | -2.82% (inactive) |
| CC1=CCC2C(C1)C2(C)C (stereo not given) | 1.26% (inactive) |
| CC(C)COC(=O)c1ccccc1O | 4.75% (inactive) |
| CC1CCN(CCCC(=O)c2ccc(F)cc2)CC1 | -4.73% [at 35.3 µM] (inactive) |
| C=C(C)C(=O)NCCCN(C)C | 3.94% (inactive) |
| CC1(C)SC(C)(C)SC(C)(C)S1 | 14% (inactive) |
| CCCCCCCCCCCCCCCCCCOCC(O)CO (stereo not given) | 6.41% [at 35.3 µM] (inactive) |
| CCC(=O)/C=C/c1ccc(OC)cc1 | 16% (inactive) |
| OCC(O)[C@@H](O)[C@H](O)[C@H](O)CO[C@H]1O[C@H](CO)[C@@H](O)[C@H](O)[C@H]1O (stereo not given in full) | -8.12% (inactive) |
| CC(C=O)Cc1ccc(C(C)C)cc1 (stereo not given) | 1.56% (inactive) |
| Cc1ccccc1C(=O)O | 10.3% (inactive) |
| NS(=O)(=O)c1cc(C2(O)NC(=O)c3ccccc32)ccc1Cl (stereo not given) | 5.04% [at 35.3 µM] (inactive) |
| OC[C@H]1O[C@@H]2O[C@H]3[C@H](O)[C@@H](O)[C@@H](O[C@H]4[C@H](O)[C@@H](O)[C@@H](O[C@H]5[C@H](O)[C@@H](O)[C@@H](O[C@H]6[C@H](O)[C@@H](O)[C@@H](O[C@H]7[C@H](O)[C@@H](O)[C@@H](O[C@H]8[C@H](O)[C@@H](O)[C@@H](O[C@H]9[C@H](O)[C@@H](O)[C@@H](O[C@H]1[C@H](O)[C@H]2O)O[C@@H]9CO)O[C@@H]8CO)O[C@@H]7CO)O[C@@H]6CO)O[C@@H]5CO)O[C@@H]4CO)O[C@@H]3CO | -5.71% [at 35.3 µM] (inactive) |
| COCCOC(=O)CC#N | 1.58% (inactive) |
| COC(=O)c1ccc(C(=O)OC)c(C(=O)OC)c1 | 3.69% (inactive) |
| COc1cccc(OC)c1 | -1.77% (inactive) |

| Compound | viability change, negative = cytotoxic |
| --- | --- |
| O=S(=O)(O)c1ccccc1O | -28.1% (inactive) |
| C=C(C)[C@H]1CC=C(C)CC1 | 16.4% (inactive) |
| CCOC(=O)Cn1c(=O)sc2cccc(Cl)c21 | -3.8% (inactive) |
| CCC(C)OC(=O)N1CCCCC1CCO (stereo not given) | -1.35% (inactive) |
| CCCCCCCCCCCl | -6.48% (inactive) |
| C=C(C)C(=O)OCCC(C)OC(=O)C(=C)C (stereo not given) | 6.1% (inactive) |
| CCCCC1CCCCC(=O)O1 (stereo not given) | 8.43% (inactive) |
| Nc1nc2c(ncn2CCC(CO)CO)c(=O)[nH]1 | 3.44% [at 35.3 µM] (inactive) |
| C1=C\CC/C=C\CC/C=C\CC/1 | 2.93% (inactive) |
| C[N+](C)(C)CC[N+]1(C)Cc2c(Cl)c(Cl)c(Cl)c(Cl)c2C1 | -1.87% [at 35.3 µM] (inactive) |
| CC(C)=CC(=O)O | 4.02% (inactive) |
| NC(CS)C(=O)O (stereo not given) | -7.47% [at 35.3 µM] (inactive) |
| CCN1CCN(c2cc3c(cc2F)c(=O)c(C(=O)O)cn3C2CC2)CC1 | -4.73% [at 35.3 µM] (inactive) |
| C#CC(O)CCCCC (stereo not given) | -1.41% (inactive) |
| CCCCCOC(=O)Nc1nc(=O)n([C@@H]2O[C@H](C)[C@@H](O)[C@H]2O)cc1F | 7.12% [at 35.3 µM] (inactive) |
| OCC(CO)(CO)COCC(CO)(CO)CO | 0.648% (inactive) |
| COC(=O)C1=C(C)NC(C)=C(C(=O)OCC(C)=O)C1c1ccccc1[N+](=O)[O-] (stereo not given) | 5.04% [at 35.3 µM] (inactive) |
| O=[N+]([O-])c1ccc(CCO)cc1 | 6.16% (inactive) |
| C/C=C1\C(=O)C[C@H]2[C@@H]3CCC4=CC(=O)CC[C@]4(C)[C@H]3CC[C@]12C | -12% [at 35.3 µM] (inactive) |
| N#CC1(O)CCCCC1 | 19% (inactive) |
